# Many of the other results were omitted from the sample, so hits are more common in it than they were.
# Dicer processing: inhibitors of Dicer pre-microRNA processing, primary screen, biochemical, cat-ELCCA, chemiluminescence; AID 1347074, 2019; cat-ELCCA pre-miR-21 Dicer processing; stronger effect = higher value; z-score at 25 µM; 47,000 tested, 6% active; Endoribonuclease Dicer (Homo sapiens), Q9UPY3; in the data active means z-score above about 3, passing the limit was not always enough;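 further: plate controls were vehicle for no effect and no enzyme for full effect; higher signal means more uncleaved substrate so more Dicer inhibition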
# Numbers without * were called inactive.
SMILES,Dicer processing
CCn1ccnc1C(O)c1ccc(C)cc1 (centres undefined),3.06*
O=C1OC(COc2ccccc2)CN1c1ccccc1 (centres undefined),3.42*
O=C(NNC(=O)c1cccs1)NC(=O)c1ccccc1Cl,-1.96
CC(C)c1ccc(C2c3c(oc4ccccc4c3=O)C(=O)N2Cc2ccc3c(c2)OCO3)cc1 (centres undefined),0.22
c1ccc(C2CC3CC(c4ccccc4)N2O3)cc1 (centres undefined),2.61
O=C(NCCc1nc2ccccc2[nH]1)Nc1ccccc1,-1.36
COC(=O)c1sc(Br)c(Br)c1O,-0.72
Cc1csc(NC(=O)Nc2ccc(C(F)(F)F)cc2)c1Cl,0.31
CC(C)(C)NC(=O)c1nn2c(c1Cl)NC(c1ccccc1)CC2C(F)(F)F (centres undefined),-1.85
Cc1ccc(S(=O)(=O)Nc2cc(C(C)C)c(O)c(Cl)c2C)cc1,3.18*
c1ccc2c(c1)nc(NCc1ccncc1)n2CCN1CCOCC1,2.53
O=C1CCCC/C1=C\Nc1ccccc1,4.28*
CCn1c(NCc2cc(Br)ccc2O)nc2ccccc21,1.6
Cc1cc(C)nc(NC2=NCC(=O)N2CCc2c[nH]c3ccccc23)n1,0.73
Cc1ncc([N+](=O)[O-])n1CC(=O)O,1.53
O=C(c1ccc2c(c1)Cc1ccccc1-2)c1ccccc1Br,-0.79
CN(C)c1ccc(C2N(Cc3ccccc3)CCC3CCCCN32)cc1 (centres undefined),-0.34
CC(C)(C)S(=O)(=O)Cc1nc(-c2ccc(Cl)c(Cl)c2)cs1,0.85
Cc1cc(Cl)ccc1NC(=S)NC(C)(CO)CO,-0.01
O=C(CSc1ncn[nH]1)N1CCc2ccccc21,0.69
COc1ccccc1Nc1nc(-c2c(C)nc3cc(C)ccn23)cs1,4.56*
COc1ccc2c(c1)C(=O)N(c1ccc(C)cc1)C(=O)C2,1.18
COc1ccc(-c2nc3c4ccccc4ccn3c2CN2CCCCC2)cc1OC,-0.14
CCOC(=O)Nc1cc(C(=O)OC)ccc1C(=O)OC,2.11
COc1ccc(NC(=O)Nc2nnc(-c3ccncc3)s2)cc1,4.18*
SMILES,Dicer processing
CCCCCSc1nnc2[nH]c(=O)cc(N)n12,4.47*
COc1cccc(/C=N/NC(N)=S)c1O,-1.24
Cn1c(NCCN(CCO)CCCc2ccc([N+](=O)[O-])cc2)cc(=O)n(C)c1=O,-0.43
CCOC(=O)c1sc(SC)c2c1CC/C(=C\N(C)C)C2=O,-6.98
O=c1c2cc(-c3ccccc3)sc2[nH]c(=S)n1-c1ccccc1,4.06*
C[n+]1ccn(CC(=O)c2ccccc2)c1,1.07
COc1ccc(N2CCN(C3CC(=O)N(c4ccccc4F)C3=O)CC2)cc1 (centres undefined),-1.42
CC1=C(C#N)C(c2cccc(F)c2)C2=C(CCCC2=O)N1 (centres undefined),4.72*
Clc1ccc(-c2nn(-c3ccccc3)cc2C2C=C(c3ccccc3)Nc3ncnn32)cc1 (centres undefined),-0.12
C(=N\Nc1ncnc2sc(-c3ccccc3)cc12)/c1cccs1,1.08
O=C(CSc1nnc2scc(-c3ccc(Cl)cc3)n12)c1ccc2c(c1)OCCO2,-1.53
O=C(Cc1ccccc1)N(c1ccc2oc(=O)sc2c1)S(=O)(=O)c1ccccc1,5.4*
Cc1nc2ccc(C(=O)OCC(=O)c3ccc(Cl)cc3)cc2nc1C,-0.86
NCc1ccc(S(N)(=O)=O)cc1,-0.5
CCOc1ccc(-c2nc(-c3ccc(OC)cc3)no2)cc1OCC,1.64
CCOC(=O)CSC1=C(C#N)C(c2ccccc2Cl)C(C(=O)OCC)C(=O)N1 (centres undefined),1.61
CC(=O)Nc1ccc(NCN2C(=O)c3ccccc3C2=O)cc1,-0.7
O=C(O)CC(C(=O)O)C(O)c1ccccc1 (centres undefined),1.52
Clc1ccc(CN2CCN(Cc3ccco3)CC2)cc1,0.11
CCCOc1ccc(C2C(C(=O)OCC3CCCO3)=C(C)NC3=C2C(=O)CC(C)(C)C3)cc1OC (centres undefined),0.48
CCn1c2ccccc2c2cc(C3C(C(=O)OCC4CCCO4)=C(C)NC4=C3C(=O)CCC4)ccc21 (centres undefined),0.8
COC(=O)C1=C(C)Nc2nc3ccccc3n2C1c1cccnc1 (centres undefined),1.72
C#CC(O)(c1ccc(OC)cc1)c1ccccc1F (centres undefined),4.09*
COc1ccc(-c2cc3nccc(-c4ccccc4O)n3n2)cc1,1.98
Cc1cc(C)c(S(=O)(=O)Nc2ccc(-c3cn4ccccc4n3)cc2)cc1C,2.65
SMILES,Dicer processing
Cc1c(C)c(C)c(CSC2=NCC(C)N2)c(C)c1C (centres undefined),4.05*
COc1ccc(S(=O)(=O)C2CS(=O)(=O)CC2O)cc1 (centres undefined),1.07
CCOCCCNC(=O)Cn1cnc2c1c(=O)n(C)c(=O)n2C,1.34
COC(=O)COc1ccc2c(=O)c(Oc3cc(C)cc(C)c3)c(C(F)(F)F)oc2c1,-0.48
Cc1ccc(S(=O)(=O)N/N=C/c2ccc(Cl)cc2)cc1,-0.02
COc1cccc(NC(=S)NC(Cc2ccccc2)c2ccccc2)c1 (centres undefined),-0.06
O=c1[nH][nH]c(=O)n1CCCc1cc2cccc3ccc4cccc1c4c32,3.66*
C#C/C(=C(C(=O)OC)/C(C(=O)OC)=C(/CC(=O)OC)C(=O)OC)c1ccccn1,2.36
Cc1cc(C)n(-c2ncc(S(=O)(=O)C(C)(C)C)c(N)n2)n1,-0.17
ONC(=Nc1ccccc1)c1cccc(Cl)c1,-1.71
Cc1ccc(NC(=S)Nc2ccc(C)cc2C)c(C)c1,0.92
Cc1cccc(-n2c(N)c(C#N)c3nc4ccccc4nc32)c1C,-0.92
Cc1c(C(=O)NNC(=O)c2ccc(Cl)cc2)sc2nc(-c3ccc(Cl)cc3)nn12,-0.3
C=CCn1c(SCC(N)=O)nc2c(c1=O)C1(CCCCC1)Cc1ccccc1-2,0.59
CCOC(=O)c1cc(-c2ccnn2C(=O)c2ccc(C(F)(F)F)cc2)on1,-5.35
Cn1c(=O)c2c(nc(NCc3ccccc3)n2Cc2ccccc2)n(C)c1=O,1.2
Cc1ccc(N2C(=O)C(=O)/C(=C(\O)c3ccccc3)C2c2ccc(N(C)C)cc2)cc1 (centres undefined),-1.01
CCc1ccn2cc(-c3ccc(Cl)c(C)c3)nc2c1,-0.1
COc1ccc(C(=O)NCc2cccnc2)cc1C(=O)NCc1cccnc1,-0.11
COc1ccc(OC)c(NC(=O)C(=O)NN)c1,-1.36
CCOC(=O)C1=C(C)NC2=C(C(=O)CC(c3ccccc3)C2)C1c1ccncc1 (centres undefined),0.78
NNC(=O)c1ccc(CNC(=O)C(Cl)Cl)cc1,-1.26
Cc1ccc(-c2nc(N)sc2C)cc1,0.07
N#Cc1cnc(Oc2ccc(Cl)cc2)nc1N,-0.92
Cc1nnc(NC(=O)C2c3ccccc3Oc3ccccc32)s1,4.88*
N#C/C(=N\Nc1cc(Cl)cc(Cl)c1)S(=O)(=O)c1ccc(Cl)cc1,1.87
COc1ccc(C)cc1NC(c1ccccn1)c1ccc2cccnc2c1O (centres undefined),-0.11
O=C(CSc1ncccn1)c1ccc(O)c(O)c1,4.19*
